# High-throughput results: PubChem, Sanford-Burnham Center for Chemical Genomics
# Compounds with a hit are over-represented: about 2.7% of the library has one in this group of screens.
# aDG glyco act – increases alpha dystroglycan glycosylation | Pro5-aDG cells, alpha-DG glycosylation AlphaScreen (IIH6); 0% Pro5, 100% B10-LARGE cell signal | AID 624168 | hit rate 0.22% among 360,000 | activation, % at 10 µM;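 active means activation of at least 8% versus controls, or a plate z-score of at least 8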;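 further: Pro5 are CHO cells carrying HIG-tagged alpha-DG that lacks glycosylation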
# TAG inh – triacylglycerol accumulation inhibition; H9c2 cells, Nile Red lipid (TAG) fluorescence; cells loaded with 200 µM oleic acid; inhibition, % at 12.5 µM; hit rate 0.66% among 230,000; AID 651582;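 active means pattern-corrected inhibition of lipid staining of at least 50% with the nuclear-stain viability signal not falling by more than 50%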
# MPTP inh – blocks calcium-induced mitochondrial swelling; isolated mouse mitochondria, Ca2+ swelling absorbance, 30 min; AID 602449; hit rate 1.4% among 360,000; inhibition, % at 10 µM;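 active means inhibition of 50% or more, scaled per plate between neutral and stimulator controls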
# NadD inh – NadD (S. aureus) enzyme inhibition. inhibition, % at 20 µM. purified NadD enzyme, colorimetric absorbance read-out. hit rate 0.78% among 360,000; in the data active means inhibition above about 26%
# MPTP counter – mitochondrial membrane potential, counter-screen; shares compounds with MPTP inh; hit rate 78% among 5,000; inhibition, % at 10 µM; isolated mitochondria, Rhodamine 123 fluorescence; in the data active means inhibition above about 22%
# MPTP swell DR – dose response confirmation of mitochondrial permeability transition pore inhibitors | hit rate 58% among 780 | shares compounds with MPTP inh | AID 651561 | isolated mitochondria swelling, absorbance | IC50, µM; in the data active means IC50 below about 20 µM
# MPTP cs DR – counter-screen for mitochondrial permeability transition pore inhibitors, dose response; shares compounds with MPTP inh; isolated mitochondria counterscreen, fluorescence read-out; IC50, µM; hit rate 49% among 780; AID 651564; in the data active means IC50 below about 80 µM
# A number is an active result; - = inactive; . = no result given.
SMILES,aDG glyco act,TAG inh,MPTP inh,NadD inh,MPTP counter,others
COc1ccc(Br)cc1/C=N/NC(=O)c1ccc(COc2ccc3c(c2)CCC3)o1,-,-,-,-,.,
CN(C)c1ccc(N=C/C=C2/N(C)c3ccccc3C2(C)C)cc1,-,-,82.3,-,52.0,
COc1ccc(NC(=O)c2c(N)no[n+]2[O-])cc1,-,-,-,-,.,
COc1ccccc1C(=O)NNC(=O)c1cccc(Cl)c1,-,.,-,-,.,
O=C(Nc1ccc(Cl)c(Cl)c1)Nc1ccccc1O,-,.,97.8,-,64.2,
CCOC(=O)c1c(N2C(=O)Nc3cc(Cl)c(Cl)cc3N2O)sc2c1CCCCC2,-,.,91.1,-,70.2,
O=C(CSc1ccc(F)cc1)Nc1ccc(Br)cc1,-,-,58.1,-,67.0,
CCC(=O)N1CCN(c2nc(CC)nc3sc4c(c23)CCCC4)CC1,-,.,-,-,.,
COc1ccc(Cl)cc1NC(=O)CC1S/C(=N/N=C2CCCCCC2)NC1=O (configuration not stated),-,.,-,-,.,
CCOc1ccccc1NC(=O)COC(=O)CCOc1cc(C)ccc1C,-,-,-,-,.,
CN1CCCC2(CCCN(Cc3nc(Cc4cccc(C(F)(F)F)c4)no3)C2)C1 (configuration not stated),-,-,-,-,.,
COc1ccc(NC(=S)NC(NC(=O)c2cccc3ccccc23)C(Cl)(Cl)Cl)c([N+](=O)[O-])c1 (configuration not stated),-,.,69.6,-,54.6,
C/C(CC(=O)NCc1ccccc1Cl)=N/NC(=O)c1ccccn1,-,.,-,-,.,
CC(C)(C)c1cc(C(=O)NNc2cc(C(F)(F)F)ccc2Cl)n(Cc2ccccc2)n1,-,-,75,-,78,
c1ccc(CNc2nc(NCc3ccccc3)c3ccccc3n2)cc1,-,-,70,-,109,
O=C(Nc1cc(Sc2nc3ccccc3s2)cc([N+](=O)[O-])c1)c1cccc(F)c1F,-,-,94,-,71,
CCCCCc1nc2sc3c(c2c(=O)n1NC(=O)c1ccc([N+](=O)[O-])cc1)CC(C)(C)OC3,-,-,90,-,76,
COc1ccccc1NC(=O)C(C)Sc1nc(-c2ccccc2)cn1N (configuration not stated),-,-,-,-,.,
CCc1nc2ccc(C(=O)N3CCN(S(=O)(=O)CC)CC3)cn2c1N(C)C(=O)c1cccc(OC)c1,-,-,-,-,.,
O=C(NCCc1ccccc1)Nc1nnc([C@@H]2C[C@H](O)[C@@H](CO)O2)s1,-,-,-,-,.,
CC(=O)Nc1ccc(S(=O)(=O)Nc2ccc(S(=O)(=O)Nc3nccs3)cc2)cc1,-,.,-,-,.,
COc1cc(Cl)c(C)cc1NC(=O)COc1ccc(C)nc1[N+](=O)[O-],-,-,-,-,.,
O=C1C(Cl)=C(Nc2ccccc2O)C(=O)N1CCc1ccccc1,-,-,61.1,-,59.9,
O=C(NCC(=O)c1ccccc1)OCc1ccc([N+](=O)[O-])cc1,-,-,-,-,.,
Cc1cccc2sc(N(CCCN(C)C)C(=O)c3ccc(C(=O)c4ccccc4)cc3)nc12,-,.,84.3,-,-,MPTP swell DR=11.3;MPTP cs DR=64.3
SMILES,aDG glyco act,TAG inh,MPTP inh,NadD inh,MPTP counter,others
CCOC(=O)c1nn(-c2ccccc2)c(=O)cc1OCC(=O)Nc1ccccc1OCC,-,-,-,-,.,
Cc1ccc(-n2ncc3c(N4CCCC(C)C4)ncnc32)c(C)c1 (configuration not stated),-,-,58.7,-,42.8,
Cn1c(=O)n(C)c2cc(S(=O)(=O)NCCc3ccccc3)ccc21,-,.,59.2,-,23.8,
O=S(=O)(c1ccc(NC(=S)NCCC(c2ccccc2)c2ccccc2)cc1)N1CCOCC1,-,-,97,-,80,
CN1C(=CC=C2C=C(I)C(=O)C(I)=C2)C(C)(C)c2ccccc21,-,-,66.6,-,-,
O=C(Nc1ccc(F)cc1)Nc1nnc(Cc2ccccc2F)s1,-,-,58.3,-,76.9,
COCCCNC(=O)c1ccc2sc([C@@H]3O[C@H](CO)[C@H](O)[C@H](O)[C@H]3O)nc2c1,-,-,-,-,.,
COc1ccccc1N(C)S(=O)(=O)c1ccc(C(=O)NCCCN2CCCC2=O)cc1,-,-,-,-,.,
Cc1cc(OCC(=O)Nc2ccncc2)ccc1Br,-,-,59,-,111,
COCc1ccc(C(=O)N2CCCC(Nc3ccc4c(c3)OCCO4)C2)o1 (configuration not stated),-,-,-,-,.,
CCC1CCCCN1CCCNC(=O)C1CCN(Cc2nc(-c3ccc(Cl)cc3)oc2C)CC1 (configuration not stated),-,.,61.2,-,-,
COc1ccc2sc(N(CCCN(C)C)C(=O)c3ccc(C(=O)c4ccccc4)cc3)nc2c1,-,-,79.6,-,-,MPTP swell DR=13.9;MPTP cs DR=64
CCc1nc(NCCN)c(C#N)c2c1CSC(C)(C)C2,-,.,80,-,-,MPTP swell DR=17;MPTP cs DR=-
CN(C)C(CNC(=O)c1ccc(C(F)(F)F)cc1)c1ccco1 (configuration not stated),-,.,-,-,.,
CCc1ccc(NC(=O)[C@H](C)NC(=O)C2CCN(C(=O)[C@@H](N)C(C)C)CC2)cc1,-,.,-,-,.,
COc1ccc(C(=O)c2ccc(Cl)cc2)c2ccccc12,-,-,-,-,.,
CCN1C[C@@H]2[C@@H]3C(=O)N(C)C(=O)[C@@H]3[C@](C)(C(=O)OC)N2C1=NC,-,-,-,-,.,
CCn1c(CC(=O)Nc2ccc(F)cc2)nnc1SCC(=O)N1CCOCC1,-,-,-,-,.,
Cc1ccc(OCCn2c(Br)nc3c2c(=O)n(C)c(=O)n3C)cc1,-,-,82.3,-,59.6,
CCOC(=O)c1c(-n2cnnn2)sc2c1CCCC2,-,-,-,-,.,
NC(c1ccccc1)c1csc(NC(=O)Nc2ccc(OC(F)(F)F)cc2)n1 (configuration not stated),-,-,70.4,-,77.6,
c1ccc(CNc2nc(-c3cccs3)nc3ccccc23)cc1,-,-,51,-,58,
OC(c1ccc(OCc2ccccc2)cc1)c1nnc(-c2ccccc2)o1 (configuration not stated),-,.,-,-,.,
